From ChEMBL document CHEMBL4513135, “CO-ADD screening of IQOG CSIS (Spain) compounds”
Entries with a potency or affinity are not part of this list.

These molecules were tested on Staphylococcus aureus. Settings: Concentration 32 ug.mL-1; ASSAY_TEST Inhibition of Bacterial Growth; detection method Absorption (OD600); MEDIA CAMHB; plate type 384well; NBS; CORNING #3640; time 18 hr.

Structure (SMILES)	Inhibition
Cl.ClCCCN1CCCCC1	19.47%
CC(=O)CCc1c[nH]c2ccccc12	10.48%
C=C=CCN(C)Cc1cc2ccccc2n1C.O=C(O)C(=O)O	31.58%
Cc1ccc2[nH]c(=O)c(C=O)cc2c1	3.11%
CC(C)(C)OC(=O)Nc1ccc(Br)cn1	40.42%
N#Cc1cccnc1Cl	22.89%
N#CC1(Br)C(=NBr)Oc2c(ccc3ccccc23)C1c1cccc([N+](=O)[O-])c1 (stereo not drawn)	34.66%
CC(C)(C)OC(=O)Nc1ccc(Cl)cn1	37.58%
CN(Cc1cn(Cc2ccccc2)nn1)Cc1cc2cc(OCCCC3CCN(Cc4ccccc4)CC3)ccc2n1C	10.05%
CC1Cc2c(Br)nc3nc4c(c(N)c3c2NC1=O)CCCC4 (stereo not drawn)	27.55%
N#Cc1cc(C#N)c(NCc2ccccc2)nc1N	27.12%
O=C(N/N=C/c1ccc(Cl)cc1)c1cc2ccccc2[nH]1	1.43%
COc1cc(C2c3c(nc4c(c3N)CCC4)Oc3ccc4ccccc4c32)ccc1O (stereo not drawn)	11.79%
Cc1ccc2nc(Cl)c(/C=N/N)cc2c1	28.8%
CCOC(=O)c1cc2cc(OC(=O)Oc3ccc([N+](=O)[O-])cc3)ccc2[nH]1	13.73%
CCOC(=O)C1=C(C)Nc2nc3c(c(N)c2C1c1ccc([N+](=O)[O-])cc1)CCCC3.Cl (stereo not drawn)	34.25%
CN(C)c1cccc(C(=O)c2cccc(N(C)C)c2)c1	23.31%
CC(=NNC(N)=O)c1c[nH]c2ccccc12	2.54%
Cc1ccc(C2c3c(nc4c(c3N)CCCC4)Oc3ccc4ccccc4c32)cc1 (stereo not drawn)	10.92%
CC(=O)NCCc1ccccc1	12.71%

Structure (SMILES)	Inhibition
O=Cc1c(-c2ccc(Br)cc2)nc2ccccn12	3.95%
CC(=O)Oc1ccc(C=C2N=C(C)OC2=O)cc1	8.81%
C/C(Cc1ccccc1)=N\NC(=O)c1c[nH]c2ccccc12	5.98%
CSC1=NC(=Cc2cn(C)c3ccccc23)C(=O)N1C	3.9%
CC(C)CC(C)NNC(=O)c1cc2ccccc2[nH]1 (stereo not drawn)	-8.06%
N#Cc1c(Cl)nc(N2CCCCC2)c(C#N)c1-c1ccccc1	-12.16%
CC(C(=O)O)c1c[nH]c2ccccc12 (stereo not drawn)	5.61%
COc1ccc2cc(C3C4=C(CC(C)(C)CC4=O)Oc4nc5c(c(N)c43)CCCC5)c(Cl)nc2c1 (stereo not drawn)	25.96%
Nc1c2c(nc3c1c1ccccc1n3Cc1ccccc1)CCCC2	17.35%
Nc1n[nH]c2c1C(c1ccccc1)CC(=O)N2 (stereo not drawn)	40.09%
Cc1nn(-c2ccccc2)c2ncnc(NCc3ccccc3)c12	16.34%
Cc1cnc(NC(=O)OC(C)(C)C)c(Br)c1	34.57%
Cc1ccc(/C=N/NC(=O)c2c[nH]c3ccccc23)cc1	6.96%
COc1ccc(C2c3c(nc4c(c3N)CCCC4)Oc3ccc4ccccc4c32)cc1 (stereo not drawn)	18.52%
N#CC1=C(Cl)Oc2c(ccc3ccccc23)C1c1cccc([N+](=O)[O-])c1 (stereo not drawn)	9.83%
COc1cccc(C2c3c(ccc4ccccc34)OC(=NBr)C2(Br)C#N)c1 (stereo not drawn)	39.2%
CCOC(=O)C1=C(C)Oc2nc3c(c(N)c2C1c1nccn1C)CCCCC3 (stereo not drawn)	10.64%
N#Cc1c(Cl)nc(NC2CCN(Cc3ccccc3)CC2)c(C#N)c1-c1ccccc1	-0.92%
Cl.Nc1c2c(nc3c1C(c1ccccc1)c1c(ccc4ccccc14)O3)CCCC2 (stereo not drawn)	8.92%

The molecules below were run on Escherichia coli. Settings: Concentration 32 ug.mL-1; ASSAY_TEST Inhibition of Bacterial Growth; detection method Absorption (OD600); MEDIA CAMHB; plate type 384well; NBS; CORNING #3640; time 18 hr.

Structure (SMILES)	Inhibition
Cl.ClCCCN1CCCCC1	17.01%
CC(=O)CCc1c[nH]c2ccccc12	10.88%
C=C=CCN(C)Cc1cc2ccccc2n1C.O=C(O)C(=O)O	-19.52%
Cc1ccc2[nH]c(=O)c(C=O)cc2c1	-7.4%
CC(C)(C)OC(=O)Nc1ccc(Br)cn1	-0.9%
N#Cc1cccnc1Cl	-20.17%
N#CC1(Br)C(=NBr)Oc2c(ccc3ccccc23)C1c1cccc([N+](=O)[O-])c1 (stereo not drawn)	-14.11%
CC(C)(C)OC(=O)Nc1ccc(Cl)cn1	-2.82%
CN(Cc1cn(Cc2ccccc2)nn1)Cc1cc2cc(OCCCC3CCN(Cc4ccccc4)CC3)ccc2n1C	-17.67%
CC1Cc2c(Br)nc3nc4c(c(N)c3c2NC1=O)CCCC4 (stereo not drawn)	-12.78%
N#Cc1cc(C#N)c(NCc2ccccc2)nc1N	-14.28%
O=C(N/N=C/c1ccc(Cl)cc1)c1cc2ccccc2[nH]1	20.07%
COc1cc(C2c3c(nc4c(c3N)CCC4)Oc3ccc4ccccc4c32)ccc1O (stereo not drawn)	11.06%
Cc1ccc2nc(Cl)c(/C=N/N)cc2c1	25.39%
CCOC(=O)c1cc2cc(OC(=O)Oc3ccc([N+](=O)[O-])cc3)ccc2[nH]1	-33.4%
CCOC(=O)C1=C(C)Nc2nc3c(c(N)c2C1c1ccc([N+](=O)[O-])cc1)CCCC3.Cl (stereo not drawn)	-22.43%
CN(C)c1cccc(C(=O)c2cccc(N(C)C)c2)c1	7.89%
CC(=NNC(N)=O)c1c[nH]c2ccccc12	16.24%
Cc1ccc(C2c3c(nc4c(c3N)CCCC4)Oc3ccc4ccccc4c32)cc1 (stereo not drawn)	-5.39%
CC(=O)NCCc1ccccc1	11.94%

Structure (SMILES)	Inhibition
O=Cc1c(-c2ccc(Br)cc2)nc2ccccn12	9.28%
CC(=O)Oc1ccc(C=C2N=C(C)OC2=O)cc1	9.02%
C/C(Cc1ccccc1)=N\NC(=O)c1c[nH]c2ccccc12	14.48%
CSC1=NC(=Cc2cn(C)c3ccccc23)C(=O)N1C	-1.24%
CC(C)CC(C)NNC(=O)c1cc2ccccc2[nH]1 (stereo not drawn)	-7.16%
N#Cc1c(Cl)nc(N2CCCCC2)c(C#N)c1-c1ccccc1	17.72%
CC(C(=O)O)c1c[nH]c2ccccc12 (stereo not drawn)	8.04%
COc1ccc2cc(C3C4=C(CC(C)(C)CC4=O)Oc4nc5c(c(N)c43)CCCC5)c(Cl)nc2c1 (stereo not drawn)	20.91%
Nc1c2c(nc3c1c1ccccc1n3Cc1ccccc1)CCCC2	-10.77%
Nc1n[nH]c2c1C(c1ccccc1)CC(=O)N2 (stereo not drawn)	-4.9%
Cc1nn(-c2ccccc2)c2ncnc(NCc3ccccc3)c12	7.89%
Cc1cnc(NC(=O)OC(C)(C)C)c(Br)c1	-15.12%
Cc1ccc(/C=N/NC(=O)c2c[nH]c3ccccc23)cc1	7.51%
COc1ccc(C2c3c(nc4c(c3N)CCCC4)Oc3ccc4ccccc4c32)cc1 (stereo not drawn)	4.53%
N#CC1=C(Cl)Oc2c(ccc3ccccc23)C1c1cccc([N+](=O)[O-])c1 (stereo not drawn)	-16.88%
COc1cccc(C2c3c(ccc4ccccc34)OC(=NBr)C2(Br)C#N)c1 (stereo not drawn)	-16.78%
CCOC(=O)C1=C(C)Oc2nc3c(c(N)c2C1c1nccn1C)CCCCC3 (stereo not drawn)	-6.7%
N#Cc1c(Cl)nc(NC2CCN(Cc3ccccc3)CC2)c(C#N)c1-c1ccccc1	-18.84%
Cl.Nc1c2c(nc3c1C(c1ccccc1)c1c(ccc4ccccc14)O3)CCCC2 (stereo not drawn)	12.69%
